PAFAH1B3 FP inh: PAFAH1B3 (human) inhibition; recombinant PAFAH1B3, FP-rhodamine probe, fluorescence polarization; Q15102; 340,000 compounds, 0.28% hits; inhibition, % at 3.39 µM;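 active means inhibition above the screen-wide average of all tested compounds plus 3 SD, cut at about 25% in these data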;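 further: 0% = enzyme with DMSO only and 100% = wells lacking PAFAH1B3 protein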
Target sequence (Q15102 whole entry, looked up): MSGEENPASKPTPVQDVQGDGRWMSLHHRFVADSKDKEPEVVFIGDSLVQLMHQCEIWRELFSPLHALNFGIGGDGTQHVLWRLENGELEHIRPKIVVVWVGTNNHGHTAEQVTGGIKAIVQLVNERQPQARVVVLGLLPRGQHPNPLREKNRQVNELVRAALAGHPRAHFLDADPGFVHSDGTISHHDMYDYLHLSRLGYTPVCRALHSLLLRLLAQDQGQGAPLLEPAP
PME-1 primary: blocks human protein phosphatase methylesterase 1. inhibition, % at 5.9 µM. 320,000 compounds, 0.53% hits. recombinant PME-1, FP-Rh probe fluorescence polarization;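 active means inhibition above the campaign mean of all compounds plus 3 SD, cut at about 26% in these data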;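 further: competitive labeling of PME-1 active site by serine hydrolase directed probe; 0% = PME-1 with DMSO and 100% = wells lacking PME-1 enzyme; inhibitors block probe labeling so polarization falls and inhibition rises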
pPAFAH FP inh: pPAFAH (human) enzyme inhibition. recombinant pPAFAH, FP-rhodamine probe fluorescence polarization. AID 463082. inhibition, % at 3.39 µM. Q13093. 330,000 compounds, 1.5% hits;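 active means inhibition above the mean inhibition across the screen plus 3 SD, cut at about 25% in these data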;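 further: inhibitors block binding of the rhodamine activity-based probe so polarization drops; 0% = enzyme with DMSO and 100% = wells lacking pPAFAH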
PAFAH2 inh: PAFAH2 (human) inhibition; 340,000 compounds, 0.99% hits; inhibition, % at 3.39 µM; AID 492956; recombinant PAFAH2, FP-rhodamine activity probe, fluorescence polarization; Q99487;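 active means inhibition above the mean over all tested compounds plus 3 SD, cut at about 30% in these data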;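 further: inhibitors block probe labeling of enzyme so polarization drops; 0% = enzyme with DMSO and 100% = wells lacking PAFAH2 protein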
PAFAH1B2 inh: PAFAH1B2 (human) inhibition; recombinant PAFAH1B2, FP-rhodamine activity probe, fluorescence polarization; inhibition, % at 3.39 µM; 340,000 compounds, 1.2% hits; AID 492953;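 active means inhibition above the mean of all tested compounds plus 3 SD, cut at about 24% in these data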;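 further: 0% = enzyme with DMSO and 100% = wells lacking PAFAH1B2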
Target sequence (P68402 whole entry, looked up): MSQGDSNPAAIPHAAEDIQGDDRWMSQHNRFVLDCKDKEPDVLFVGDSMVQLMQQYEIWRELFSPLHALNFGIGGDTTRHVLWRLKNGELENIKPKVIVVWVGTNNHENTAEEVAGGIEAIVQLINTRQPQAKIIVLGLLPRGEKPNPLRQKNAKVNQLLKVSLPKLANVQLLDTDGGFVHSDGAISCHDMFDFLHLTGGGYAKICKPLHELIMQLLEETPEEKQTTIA
Fam108B counter: blocks mouse Fam108B hydrolase in RBBP9 counter-screen | AID 1947 | inhibition, % at 9.51 µM | 300,000 compounds, 0.33% hits | recombinant Fam108B, FP-Rh probe fluorescence polarization;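 active means inhibition above the screen mean inhibition plus 3 SD, computed separately per campaign, cut at about 18% in these data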;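 further: inhibitors lower polarization as less probe binds the enzyme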
PAFAH2 FP conf: PAFAH2 (human) inhibition, confirmed; shares compounds with PAFAH2 inh; recombinant PAFAH2, FP-rhodamine activity probe, fluorescence polarization; inhibition, % at 3.39 µM; 2,300 compounds, 65% hits; AID 493030;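 active means mean inhibition over three repeats above a set limit taken from the earlier primary screen, cut at about 30% in these data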;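 further: inhibitor blocks binding of rhodamine activity probe so polarization falls; 0% = enzyme with DMSO and 100% = wells lacking PAFAH2 protein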
Active calls of the source: *. In the library only some 2.9% were active in any assay of this set; here they are far more common.

For COc1ccc(OC)c(CNC(=O)CCSCc2ccc(F)cc2Cl)c1 the results were PAFAH1B3 FP inh 7, PME-1 primary 1, pPAFAH FP inh 4, PAFAH2 inh 1, PAFAH1B2 inh 3 and Fam108B counter -4.
For Cc1ccsc1C(=O)OCC(=O)Nc1cccc(S(=O)(=O)NC2=NCCCCC2)c1 the results were PAFAH1B3 FP inh 4, PME-1 primary 6, pPAFAH FP inh 3, PAFAH2 inh 46*, PAFAH1B2 inh 5, Fam108B counter -4 and PAFAH2 FP conf 33*.
CC(C)(C)NC(=O)CN(Cc1ccccc1)S(=O)(=O)c1ccccc1 was read as PAFAH1B3 FP inh -4, PME-1 primary 2, pPAFAH FP inh -1, PAFAH2 inh -2, PAFAH1B2 inh 6 and Fam108B counter -2.
Clc1ncccc1-c1nnn(-c2ccccc2)n1 was read as PAFAH1B3 FP inh 9, PME-1 primary -2, pPAFAH FP inh 6, PAFAH2 inh 2, PAFAH1B2 inh -2 and Fam108B counter 2.
For COc1cccc(NC(=O)COC(=O)c2c(F)cccc2Cl)c1 the results were PAFAH1B3 FP inh 4, PME-1 primary 5, pPAFAH FP inh 6, PAFAH2 inh 61*, PAFAH1B2 inh 4, Fam108B counter 2 and PAFAH2 FP conf 59*.
COc1cc2c(cc1OC)C(c1cccc(Br)c1)CC(=O)N2 (stereo not given) was read as PAFAH1B3 FP inh 2, PAFAH2 inh -1 and PAFAH1B2 inh 5.
Cc1ccc(C(=O)NCCc2nc3ccccc3[nH]2)cc1[N+](=O)[O-] was read as PAFAH1B3 FP inh -2, PME-1 primary -4, pPAFAH FP inh -4, PAFAH2 inh -1, PAFAH1B2 inh 2 and Fam108B counter -2.
O=C(CSc1ccc(Br)cc1)N1CCOCC1 was read as PAFAH1B3 FP inh 4, PME-1 primary -3, pPAFAH FP inh 2, PAFAH2 inh 3, PAFAH1B2 inh 13 and Fam108B counter -1.
`CC1=C(C#N)C(=O)NC(=O)/C1=C\c1ccc(-c2ccc(C)cc2[N+](=O)[O-])o1` gave PAFAH1B3 FP inh 14, PAFAH2 inh 35*, PAFAH1B2 inh 13 and PAFAH2 FP conf 8.
Cc1ccsc1C(=O)OCC(=O)NC1CCCCC1C (stereo not given) was read as PAFAH1B3 FP inh 12, PME-1 primary -5, pPAFAH FP inh 24, PAFAH2 inh 86*, PAFAH1B2 inh 10 and PAFAH2 FP conf 82*.
For N#C/C(=C\c1c(Cl)cccc1Cl)c1nc2ccccc2o1 the results were PAFAH1B3 FP inh 0, PME-1 primary 7, pPAFAH FP inh 1, PAFAH2 inh 33*, PAFAH1B2 inh -2, Fam108B counter 2 and PAFAH2 FP conf 33*.
`Cc1ccc(NS(=O)(=O)c2cc(C(=O)O)ccc2Cl)cc1` gave PAFAH1B3 FP inh 0, PME-1 primary 2, pPAFAH FP inh 0, PAFAH2 inh 0, PAFAH1B2 inh 20 and Fam108B counter 2.
Screening CCN(CC)S(=O)(=O)c1cccc(NC(=O)COC(=O)/C=C/c2ccco2)c1 returned PAFAH1B3 FP inh 1, PME-1 primary -1, pPAFAH FP inh 15, PAFAH2 inh 33*, PAFAH1B2 inh 0, Fam108B counter 0 and PAFAH2 FP conf 24.
For CCc1cc(=O)[nH]c(SCc2cccc3ccccc23)n1 the results were PAFAH1B3 FP inh 5, PME-1 primary 1, pPAFAH FP inh 3, PAFAH2 inh 61*, PAFAH1B2 inh 7, Fam108B counter 1 and PAFAH2 FP conf 51*.
`CC1CCCC(C(=O)O)N1C(=O)CCSC(=O)c1ccccc1` (stereo not given) gave PAFAH1B3 FP inh 11, PME-1 primary -5, pPAFAH FP inh 1, PAFAH2 inh 44*, PAFAH1B2 inh 2, Fam108B counter -3 and PAFAH2 FP conf 46*.
`CCOc1ccc(NC(=O)COC(=O)c2ccc3c(c2)OCO3)cc1` gave PAFAH1B3 FP inh -6, PME-1 primary -1, pPAFAH FP inh 5, PAFAH2 inh 64*, PAFAH1B2 inh 2 and PAFAH2 FP conf 62*.

Assay outcomes (PubChem)
